Measurements reported in PubChem BioAssay (Tox21).
Records with an inconclusive call do not appear. The source made the active and inactive calls. Unless noted, calls come from the whole dose curve.

System: not listed separately
Test: qHTS assay to identify small molecule antagonists of the thyroid receptor (TR) signaling pathway - cell viability counter screen (AID 743064; active = well fitted curve in the direction sought with a large enough effect in the repeat runs; an effect the other way counts as inactive or inconclusive; note: nearly all actives have a fitted effect of over 50% in size)
Settings: GH3.TRE-Luc viability, CellTiter-Fluor, 24 h; series mostly up to 70.3 µM; activity change, negative = cytotoxic: at the top concentration
Outline: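 Rat GH3 pituitary tumor cells stably expressing two TR response elements driving luciferase were plated, rested 4 h, then dosed with library compounds and T3 (1 nM final). After 23.5 h at 37 °C, CellTiter-Fluor was added for 30 min and fluorescence recorded.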
% is set by controls: 0 for no effect and ±100 for the full control effect.

SMILES | activity change, negative = cytotoxic
O=C(NC(=O)c1c(F)cccc1F)Nc1cc(Cl)c(F)c(Cl)c1F | 8.01% (inactive)
c1ccc2c(c1)CCNC2 | -3.84% [at 95 µM] (inactive)
CCC1(c2cccc(O)c2)CCCCN(C)C1 (stereo not drawn) | 21.6% [at 32.5 µM] (inactive)
CCCCCCCCBr | -0.728% (inactive)
C=C1CC[C@@]2(O)[C@H]3Cc4ccc(O)c5c4[C@@]2(CCN3CC2CC2)[C@H]1O5 | 16.9% (inactive)
C#CCOC(=O)/C=C(C)/C=C/CC(C)CCCC(C)C (stereo not drawn) | 12.3% (inactive)
CCOc1cc(OP(=S)(OC)OC)nc(CC)n1 | -2.62% (inactive)
N#CC(Br)(Br)C(N)=O | 23.3% (inactive)
NNCc1ccccc1 | -3.71% [at 95 µM] (inactive)

System: not listed separately
Test: qHTS assay to identify small molecule antagonists of the thyroid receptor (TR) signaling pathway (AID 743065; active = well fitted curve in the direction sought with a large enough effect in the repeat runs; an effect the other way counts as inactive or inconclusive; note: nearly all actives have a fitted effect of over 55% in size; note: potency is the fitted concentration of half-maximal effect)
Settings: GH3.TRE-Luc, T3-stimulated luciferase inhibition, 23.5 h; series mostly up to 70.3 µM; activity, negative = inhibition: at the top concentration
Outline: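 Antagonism measured as loss of luciferase signal in GH3 cells stably carrying a TRE-luciferase reporter, co-treated with compound and T3 (1 nM final) for 23.5 h at 37 C. Viability was read in the same well by CellTiter-Fluor.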

SMILES | activity, negative = inhibition | Potency
O=C(Cl)C(Cl)(Cl)Cl | 14.6% [at 95 µM] (inactive) | 
CN(C)CCN(C)C | -1.72% (inactive) | 
O=C(Cl)C(Cl)Cl | 31.8% (inactive) | 
Brc1c(Br)c(Br)c(Br)c(Br)c1Br | 36% [at 8.44 µM] (inactive) | 
CCNc1nc(Cl)nc(NC(C)(C)C)n1 | -0.164% (inactive) | 
N#CN=C1SCCN1Cc1ccc(Cl)nc1 | -0.299% (inactive) | 
C=CCN1CC[C@]23CCCC[C@H]2[C@H]1Cc1ccc(O)cc13 |  | 29.8 µM (active)
COc1ccc2c(C(=O)c3ccc(Cl)cc3)c(C)n(CC(=O)O)c2c1 | 0.0352% (inactive) | 
CCC(=O)OC1(c2ccccc2)CCN(C)CC1 | 42.8% [at 95 µM] (inactive) | 
CCC1(c2ccccc2)C(=O)N(COC)C(=O)N(COC)C1=O | 15.4% (inactive) | 
CCC(C(N)=O)N1CCCC1=O (stereo not drawn) | 22.7% (inactive) | 
C[N+]1(C)CCCCC1 | -4.05% (inactive) | 
CCc1cc(OC)c(C[C@H](C)N)cc1OC |  | 31.9 µM (active)
CCN(CCO)CCn1c(Cc2ccccc2)nc2c1c(=O)n(C)c(=O)n2C | 6.62% (inactive) | 
CCNP(=S)(OC)O/C(C)=C/C(=O)OC(C)C (stereo not drawn) | 12.2% (inactive) | 
COC1=CC(=O)O[C@@H](/C=C/c2ccccc2)C1 | -9.21% [at 95 µM] (inactive) | 
O=C(Cl)/C=C/C(=O)Cl | 0.245% [at 95 µM] (inactive) | 

System: thyroid hormone receptor (rat, GH3 cells)
Test: qHTS assay to identify small molecule agonists of the thyroid receptor (TR) signaling pathway (AID 743066)
Settings: GH3.TRE-Luc cells, TR agonist luciferase, 24 h; series mostly up to 83.9 µM; activation: at the top concentration

SMILES | activation
Cc1ccc2cc(C)ccc2c1 | 2.11% (inactive)
O=C(Cl)C(Cl)(Cl)Cl | 0.581% [at 95.2 µM] (inactive)
CN(C)CCN(C)C | 1.26% (inactive)
CCC1(c2cccc(O)c2)CCCCN(C)C1 (stereo not drawn) | 0.756% [at 39.4 µM] (inactive)
C=C(Cl)CCl | -0.146% (inactive)
CC(Cc1ccccc1)NCCn1cnc2c1c(=O)n(C)c(=O)n2C (stereo not drawn) | -1.61% (inactive)
O=C(Cl)C(Cl)Cl | 0.177% (inactive)
Brc1c(Br)c(Br)c(Br)c(Br)c1Br | -0.0085% [at 8.08 µM] (inactive)
CCNc1nc(Cl)nc(NC(C)(C)C)n1 | 0.867% (inactive)
N#CN=C1SCCN1Cc1ccc(Cl)nc1 | -0.246% (inactive)
CC(C)(N)Cc1ccc(Cl)cc1 | -2.27% (inactive)
C=CCN1CC[C@]23CCCC[C@H]2[C@H]1Cc1ccc(O)cc13 | -7.02% (inactive)
COc1ccc2c(C(=O)c3ccc(Cl)cc3)c(C)n(CC(=O)O)c2c1 | 0.203% (inactive)
CCC(=O)OC1(c2ccccc2)CCN(C)CC1 | -1.93% [at 95.2 µM] (inactive)
C=C(Cl)CSC(=S)N(CC)CC | -3.05% [at 95.2 µM] (inactive)
CCC1(c2ccccc2)C(=O)N(COC)C(=O)N(COC)C1=O | 1.02% (inactive)
CCC(C(N)=O)N1CCCC1=O (stereo not drawn) | 2.27% (inactive)
CCc1cc(OC)c(C[C@H](C)N)cc1OC | -5.77% [at 95.2 µM] (inactive)
CCN[C@H](C)Cc1cccc(C(F)(F)F)c1 | -3.01% (inactive)
CCN(CCO)CCn1c(Cc2ccccc2)nc2c1c(=O)n(C)c(=O)n2C | -2.3% (inactive)
CCNP(=S)(OC)O/C(C)=C/C(=O)OC(C)C (stereo not drawn) | 0.285% (inactive)
CN(C)C1CCCCC1 | 1.12% (inactive)
CON(C)C(=O)Nc1ccc(Br)c(Cl)c1 | -3.47% (inactive)
CN1C(=O)COc2c(C(=O)NC3CN4CCC3CC4)cc(Cl)cc21 (stereo not drawn) | -4.12% (inactive)
C[C@H](CN1CCOCC1)C(C(=O)N1CCCC1)(c1ccccc1)c1ccccc1 | -8.78% [at 95.2 µM] (inactive)
COC1=CC(=O)O[C@@H](/C=C/c2ccccc2)C1 | 0.222% [at 95.2 µM] (inactive)
O=C(Cl)/C=C/C(=O)Cl | -0.0737% [at 95.2 µM] (inactive)
